Measurements from PubChem BioAssay (NCI).
This is part of a sample that, as a whole, favours compounds with a hit. Of some 83,000 tested, about 20% had one in any assay.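 Compound tested at a single concentration for 48 hours in 96-well plates; a percent growth value below 10 was scored as active.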 Calls of active or inactive are those of the source.

Legend:
Experiment in all cases: NCI-60 one-dose screen, 48 h (100 = growth as untreated, 0 = no growth, -100 = all killed)
Settings in all cases: 10 µM unless noted
[1] = test system: SK-MEL-2 melanoma
[2] = test system: EKVX NSCLC
[3] = test system: SN12C renal
[4] = test system: UO-31 renal
[5] = test system: CAKI-1 renal
[6] = test system: A498 renal
[7] = test system: MOLT-4 leukemia
[8] = test system: SR leukemia
[9] = test system: RPMI-8226 leukemia
[10] = test system: OVCAR-8 ovarian
[11] = test system: OVCAR-5 ovarian
[12] = test system: OVCAR-4 ovarian
[13] = test system: SK-OV-3 ovarian
[14] = test system: IGROV1 ovarian
[15] = test system: OVCAR-3 ovarian
[16] = test system: HS 578T breast
[17] = test system: NCI/ADR-RES ovarian
[18] = test system: TK-10 renal
[19] = test system: ACHN renal
[20] = test system: CCRF-CEM leukemia

Measured: growth

CC1CC2Oc3ccc(Cl)cc3C(=O)N2O1 (centres undefined)
inactive: [1] 98.6% | [2] 109% | [3] 105% | [4] 92.9% | [5] 97.1% | [6] 86.9% | [7] 105% | [8] 98.2% | [9] 91.1% | [10] 107% | [11] 98.7% | [12] 117% | [13] 100% | [14] 125% | [15] 114% | [16] 102% | [17] 107%

Clc1cccc(Cl)c1/C=C/c1cc(/C=C/c2c(Cl)cccc2Cl)[nH]n1
inactive: [1] 32.4% | [2] 42% | [3] 40.4% | [18] 52.2% | [19] 48.9% | [5] 30.1% | [6] 19% | [8] 24.7% | [9] 21.8% | [10] 31.1% | [11] 33.4% | [12] 54.6% | [13] 44.4% | [14] 48% | [16] 45.5%
active: [15] -16.5% | [17] 4.02%

COc1ccc2c(c1)[nH]c(=O)c1c3cccnc3cn21
inactive: [1] 68.9% | [2] 63.2% | [3] 13.4% | [18] 61.8% | [19] 30.5% | [20] 23.1% | [7] 25.1% | [9] 32% | [13] 11.9% | [14] 20.2% | [15] 23.8% | [16] 49.6%
active: [5] -14.4% | [6] -3.48% | [17] 0.176%

Cc1ccc(S(=O)(=O)n2cc(CNc3ccc(N4CCOCC4=O)cc3)c3ccccc32)cc1
active: [6] -51.1%
inactive: [1] 102% | [2] 98.5% | [3] 84.3% | [18] 65.2% | [5] 30.4% | [20] 53.5% | [7] 82.7% | [9] 67.9% | [10] 81.7% | [11] 30.1% | [12] 62.3% | [13] 87.4% | [14] 67.5% | [15] 86.8% | [16] 89.6% | [17] 78%

O=C1/C(=C\c2c[nH]c3ccccc23)c2ccccc2N1c1c(Cl)cccc1Cl
active: [2] -5.29% | [3] -29.6% | [18] -29.4% | [19] 3.26% | [5] -38.6% | [7] -13.1% | [10] 8.34% | [11] -35.9% | [15] -27.8% | [16] -11.4% | [17] -8.2%
inactive: [1] 15.8% | [6] 19.2% | [20] 11.6% | [12] 25% | [13] 22.7% | [14] 23.9%

O=c1ccn2nc3ccccc3c2[nH]1
inactive: [1] 108% | [2] 63.6% | [3] 84.8% | [18] 121% | [19] 91.1% | [5] 89.4% | [6] 125% | [20] 118% | [7] 108% | [9] 101% | [10] 114% | [11] 79.2% | [12] 111% | [13] 99.4% | [14] 110% | [15] 117% | [16] 134% | [17] 60.1%

O=[N+]([O-])c1ccc(OCCO)cc1
inactive: [1] 105% | [2] 92.8% | [3] 101% | [18] 117% | [19] 104% | [5] 93.1% | [6] 90.6% | [20] 96.2% | [8] 139% | [9] 101% | [10] 98.7% | [11] 97.1% | [12] 102% | [13] 103% | [14] 105% | [15] 99.9% | [16] 99.5% | [17] 97.8%

COc1ccc2c(c1)O/C(=C/c1ccc(OCC(=O)c3ccccc3)cc1)C2=O
inactive: [1] 108% | [2] 97% | [3] 107% | [18] 115% | [19] 99.5% | [5] 103% | [6] 170% | [7] 90.3% | [8] 72.7% | [9] 99.7% | [10] 111% | [11] 88.6% | [12] 113% | [13] 125% | [15] 90.1% | [16] 350% | [17] 93.1%

CC(C)C(=O)Nc1n[nH]c2cc(-c3cccc(NS(=O)(=O)C4CC4)c3)ccc12
inactive: [1] 78% | [2] 71.7% | [3] 77.7% | [18] 94.9% | [19] 70% | [5] 71.2% | [6] 100% | [20] 72.4% | [7] 57.8% | [9] 66.1% | [10] 82.2% | [11] 87.4% | [12] 52.8% | [13] 62.3% | [14] 64.6% | [15] 57.8% | [16] 77.7% | [17] 98.1%

CC1(C)CC(=O)C2=C(C1)N(c1ccc(OC(F)(F)F)cc1)C(N)=C(C#N)C2c1ccc(Cl)cc1 (centres undefined)
inactive: [1] 90.7% | [2] 84.6% | [3] 80% | [18] 89.7% | [5] 60.8% | [6] 94.4% | [20] 96.5% | [7] 95.4% | [10] 56.2% | [11] 91% | [12] 85% | [13] 62.7% | [14] 90.3% | [15] 94.5% | [16] 65.5% | [17] 87.6%

Cc1cc(O)c(C2=NN(c3ccc(S(N)(=O)=O)cc3)C(c3ccccc3Cl)C2)cc1Cl (centres undefined)
inactive: [1] 25.2% | [3] 18.8% | [18] 60.6% | [19] 15.7% | [6] 45.9% | [9] 11% | [11] 18.1% | [13] 44.5% | [14] 12.2%
active: [2] -1.91% | [5] -3.01% | [20] 9.09% | [7] -31.6% | [10] -14.5% | [15] -13.1% | [16] -4.47% | [17] -11%

COc1ccc2cc(-c3cc(OC)c(OC)c(OC)c3)c(=O)oc2c1
inactive: [1] 62.3% | [2] 54.1% | [3] 92.7% | [18] 85.8% | [19] 90.1% | [5] 79.3% | [6] 53% | [20] 74.6% | [8] 26.8% | [9] 83.6% | [10] 82.8% | [11] 94.2% | [12] 79.9% | [13] 72% | [14] 82.3% | [15] 81.8% | [16] 75.5% | [17] 49%

CC(=O)O[C@]1(C(C)=O)CCC2C3C[C@H](C)C4=CC(=O)CC[C@]4(C)C3CC[C@@]21C (some centres undefined)
inactive: [1] 98.1% | [2] 72.6% | [3] 63.1% | [18] 106% | [19] 96.6% | [5] 73.8% | [6] 103% | [20] 81.8% | [7] 81.7% | [9] 58.9% | [10] 91.7% | [11] 90.6% | [12] 93% | [13] 81.9% | [14] 81.6% | [15] 115% | [16] 130% | [17] 79.6%

N/C(=N/N=C/c1ccccc1)N/N=C\c1ccccc1
inactive: [1] 42.1% | [2] 76.5% | [3] 67.4% | [18] 73.9% | [19] 76% | [5] 62.9% | [6] 66.6% | [20] 50.6% | [7] 30.4% | [9] 55.3% | [10] 65.2% | [11] 83.4% | [12] 87.2% | [13] 72.4% | [14] 73% | [15] 12.6% | [16] 67.7% | [17] 10.7%

CCCCCCCC/C=C\CCCCCCCCOc1ccccc1CC(=O)NCC[N+](C)(C)C
active: [18] 9.37%
inactive: [1] 96.4% | [2] 83.4% | [3] 67.5% | [19] 68.2% | [5] 50.7% | [6] 100% | [7] 77.3% | [8] 23.6% | [9] 56.1% | [10] 64.4% | [11] 25% | [12] 78.7% | [13] 81.9% | [14] 28.9% | [15] 83.2% | [16] 91.8% | [17] 104%

Cc1cc(NCc2cc(Nc3ccnc4cc(Cl)ccc34)ccc2F)nc(N2CCOCC2)n1
inactive: [1] 84.6% | [2] 54.3% | [3] 31.4% | [5] 60.3% | [6] 51.7% | [9] 29.4% | [10] 36.3% | [11] 76.5% | [14] 49.7% | [15] 16.1% | [16] 16.5% | [17] 25%
active: [4] -47.8% | [20] 1.04% | [8] -13% | [13] 0.55%

Cc1cccc(NC(=O)N/C(N)=N/c2nc(C)c(C)s2)c1
inactive: [1] 43.7% | [2] 55.8% | [3] 57.6% | [19] 63.4% | [5] 30.6% | [6] 20% | [20] 53.5% | [7] 21.9% | [9] 28.8% | [10] 58% | [11] 82.3% | [12] 76% | [13] 65.6% | [14] 47.5% | [15] 39.8% | [16] 43.9% | [17] 25.3%

CCc1ccccc1NC(=O)/C(C#N)=C/c1ccc(OC)cc1
inactive: [1] 104% | [2] 92.7% | [3] 94% | [18] 115% | [19] 97.4% | [5] 103% | [6] 100% | [20] 84.7% | [7] 87.3% | [9] 91% | [11] 100% | [12] 94.3% | [13] 105% | [14] 115% | [15] 92.6% | [16] 92.6% | [17] 97.8%
